Test results: PubChem BioAssay (NCATS)
“And” between values parts separate entries of the source, which are not always exact repeats. Equal values may be shown once. Records with an inconclusive call do not appear. The source made the active and inactive calls. Unless noted, calls follow the shape of the dose curve; as a rule, active = well fitted curve in the direction sought with a large enough effect; inconclusive = small, poorly fitted or top-dose-only effect, or another doubt; inactive = no such curve, though single readings can be large; an effect the other way counts as inactive or inconclusive.

How the values were obtained:
[1] = target: Cytochrome P450 3A4 (Homo sapiens) (UniProt P08684); test: qHTS Assay for Inhibitors and Substrates of Cytochrome P450 3A4 (AID 884); also: nearly all actives have a fitted effect of over 50% in size; also: potency is read from the fitted curve at half-maximal effect; as to activity change, negative = inhibition: % is scaled to controls: 0 for no effect and ±100 for the full control effect
Cytochrome P450 3A4 (Homo sapiens), sequence (P08684 whole entry, looked up): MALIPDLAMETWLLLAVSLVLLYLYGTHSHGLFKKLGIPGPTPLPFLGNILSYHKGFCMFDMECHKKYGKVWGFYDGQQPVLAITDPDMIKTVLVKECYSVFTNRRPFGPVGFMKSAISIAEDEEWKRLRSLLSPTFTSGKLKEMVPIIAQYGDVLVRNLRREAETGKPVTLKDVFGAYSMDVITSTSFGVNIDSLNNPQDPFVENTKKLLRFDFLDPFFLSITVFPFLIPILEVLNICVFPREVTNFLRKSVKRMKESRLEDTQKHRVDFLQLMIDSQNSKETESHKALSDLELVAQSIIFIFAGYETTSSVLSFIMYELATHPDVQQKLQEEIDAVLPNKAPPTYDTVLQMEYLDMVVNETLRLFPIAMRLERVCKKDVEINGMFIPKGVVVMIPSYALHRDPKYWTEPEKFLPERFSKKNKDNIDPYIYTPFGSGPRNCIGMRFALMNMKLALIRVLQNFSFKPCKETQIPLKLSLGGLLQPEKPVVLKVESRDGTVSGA
Method in brief: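 Luminescent readout of luciferin produced by CYP3A4 (20 nM) dealkylation of Luciferin-PPXE, 25 uM (its KM). NADPH-driven reaction ran 60 min at RT after 10 min compound preincubation; data scaled to 57 uM ketoconazole as 100% inhibition.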

[2] = Confirmation and Secondary Assay for Modulators of Hemoglobin Beta Chain Splicing at IVS2 654 locus (AID 910);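 also: per-well total GFP intensity by laser scanning cytometry after 2-day treatment; % of control where 0% means no effect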
Method in brief: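 HeLa cells stably carrying EGFP interrupted by mutant beta-globin IVS2-654 intron (CMV-driven) were treated with compound for 2 days at 37C; corrected splicing was scored as total peak GFP intensity per well (488 nm excitation, 500-520 nm emission).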

[3] = Confirmation and Secondary Assay for Modulators of Hemoglobin Beta Chain Splicing at IVS2 705 locus (AID 930);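 also: HeLa cells stably expressing the EGFP-705 splicing reporter; % of control where 0% means no effect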
Method in brief: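 Restored EGFP fluorescence after 2-day compound exposure reports splicing correction in IVS2-705 EGFP reporter HeLa cells; positive control was 500 nM splice-blocking PNA oligo. Signal measured as well total peak GFP intensity (488 nm excitation).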

[4] = qHTS Assay for Lipid Storage Modulators (AID 1519; calls by dose curve); conditions: Drosophila S3 cells, BODIPY lipid droplet/cell ratio, laser cytometry, cells loaded with oleic acid; for activity change, negative = inhibition: at 57.5 µM (top of the series)
Method in brief: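 Cells seeded at 5,000 per well were treated with compounds over a concentration series and loaded with oleic acid (400 uM, as added). Lipid droplet fluorescence (488 nm excitation, 500-530 nm channel) was read by laser-scanning cytometry and normalized to 20 uM Triacsin C.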

[5] = target: Ubiquitin carboxyl-terminal hydrolase 1 (Homo sapiens) (UniProt O94782); test: Inhibitors of USP1/UAF1: Pilot qHTS (AID 504865);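 also: rhodamine fluorescence freed from ubiquitin-rhodamine substrate followed over time; top concentration of the series differs between compounds; % is scaled to controls: 0 for no effect and ±100 for the full control effect; nearly all actives have a fitted effect of over 35% in size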
Ubiquitin carboxyl-terminal hydrolase 1 (Homo sapiens), sequence (O94782 whole entry, looked up): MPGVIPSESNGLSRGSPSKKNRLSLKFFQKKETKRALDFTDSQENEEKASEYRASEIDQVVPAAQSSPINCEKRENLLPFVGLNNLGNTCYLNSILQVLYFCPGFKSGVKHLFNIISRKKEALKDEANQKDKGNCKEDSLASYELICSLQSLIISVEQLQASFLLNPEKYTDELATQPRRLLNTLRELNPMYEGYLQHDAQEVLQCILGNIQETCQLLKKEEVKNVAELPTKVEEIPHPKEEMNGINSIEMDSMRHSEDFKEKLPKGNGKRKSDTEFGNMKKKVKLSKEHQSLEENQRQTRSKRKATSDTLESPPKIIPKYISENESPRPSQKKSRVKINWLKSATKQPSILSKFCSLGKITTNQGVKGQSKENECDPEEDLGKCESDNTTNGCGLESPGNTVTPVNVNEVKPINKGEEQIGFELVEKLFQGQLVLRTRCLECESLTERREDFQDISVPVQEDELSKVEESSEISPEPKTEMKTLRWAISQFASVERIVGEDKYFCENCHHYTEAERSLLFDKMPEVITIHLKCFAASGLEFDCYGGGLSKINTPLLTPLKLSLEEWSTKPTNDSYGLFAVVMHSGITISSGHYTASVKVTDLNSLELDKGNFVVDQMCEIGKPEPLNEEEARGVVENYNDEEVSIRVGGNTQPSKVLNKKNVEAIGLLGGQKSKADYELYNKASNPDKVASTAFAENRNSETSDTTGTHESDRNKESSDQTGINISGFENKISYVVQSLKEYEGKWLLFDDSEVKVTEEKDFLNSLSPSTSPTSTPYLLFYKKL
Method in brief: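 1nM USP1/UAF1 + cpd, 15 min RT; start w/ Ub-Rho 150nM final; kinetic FL 480/540 nm, 6 reads q60 s. Buffer 50mM HEPES pH 7.8, 0.5mM EDTA, 1mM TCEP, 0.01% Tween-20, 0.1 mg/ml BSA.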

[6] = qHTS assay for small molecule antagonists of peroxisome proliferator-activated receptor delta signaling (AID 588535); conditions: HEK293T PPARd-UAS-bla, beta-lactamase FRET ratio, 18 h; 460 nm channel;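 also: cells co-treated with a PPAR-delta agonist as stimulator during compound exposure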
Method in brief: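 Compounds tested in titration on PPAR-delta-UAS-bla HEK293T cells grown in charcoal/dextran-stripped serum (2%); beta-lactamase activity read via CCF4 emission at 460 and 530 nm.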

[7] = target: Peroxisome proliferator-activated receptor gamma (Homo sapiens) (UniProt P37231); test: qHTS assay for small molecule agonists of peroxisome proliferator-activated receptor gamma signaling (AID 588536; active = well fitted curve in the direction sought with a large enough effect in the signal ratio, with a control signal flat, not every such curve was filed as active; the % refers to the signal ratio;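 also: 0% = DMSO basal wells and 100% = rosiglitazone at 2 µM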)
Peroxisome proliferator-activated receptor gamma (Homo sapiens), sequence (P37231 whole entry, looked up): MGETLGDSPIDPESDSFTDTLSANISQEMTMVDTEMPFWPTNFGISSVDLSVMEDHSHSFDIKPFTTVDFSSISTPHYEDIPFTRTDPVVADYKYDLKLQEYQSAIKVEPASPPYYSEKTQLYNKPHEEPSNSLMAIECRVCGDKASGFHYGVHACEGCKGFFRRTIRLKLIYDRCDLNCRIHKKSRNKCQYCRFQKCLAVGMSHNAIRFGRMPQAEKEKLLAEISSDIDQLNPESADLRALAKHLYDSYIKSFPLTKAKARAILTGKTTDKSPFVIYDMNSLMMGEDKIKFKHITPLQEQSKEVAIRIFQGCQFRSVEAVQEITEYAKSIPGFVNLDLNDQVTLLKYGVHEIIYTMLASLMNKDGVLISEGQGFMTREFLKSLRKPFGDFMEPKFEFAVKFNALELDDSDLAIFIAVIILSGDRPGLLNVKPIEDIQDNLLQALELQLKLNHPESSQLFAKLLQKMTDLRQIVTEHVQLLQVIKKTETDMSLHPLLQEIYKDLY
Method in brief: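 This is an agonist-mode beta-lactamase reporter assay in HEK293 PPAR-gamma-UAS-bla cells with 1% charcoal/dextran FBS. Compound titrations ran 16 h at 37 C before CCF4 detection. EC50 and efficacy are Hill fits scaled to 2 uM rosiglitazone (100%) and DMSO basal.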

[8] = target: Vitamin D3 receptor (Homo sapiens) (UniProt P11473); test: qHTS assay for small molecule antagonists of vitamin D receptor signaling (AID 588541; calls by dose curve;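 also: receptor activated by calcitriol during compound treatment; % is scaled to controls: 0 for no effect and ±100 for the full control effect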)
Vitamin D3 receptor (Homo sapiens), sequence (P11473 whole entry, looked up): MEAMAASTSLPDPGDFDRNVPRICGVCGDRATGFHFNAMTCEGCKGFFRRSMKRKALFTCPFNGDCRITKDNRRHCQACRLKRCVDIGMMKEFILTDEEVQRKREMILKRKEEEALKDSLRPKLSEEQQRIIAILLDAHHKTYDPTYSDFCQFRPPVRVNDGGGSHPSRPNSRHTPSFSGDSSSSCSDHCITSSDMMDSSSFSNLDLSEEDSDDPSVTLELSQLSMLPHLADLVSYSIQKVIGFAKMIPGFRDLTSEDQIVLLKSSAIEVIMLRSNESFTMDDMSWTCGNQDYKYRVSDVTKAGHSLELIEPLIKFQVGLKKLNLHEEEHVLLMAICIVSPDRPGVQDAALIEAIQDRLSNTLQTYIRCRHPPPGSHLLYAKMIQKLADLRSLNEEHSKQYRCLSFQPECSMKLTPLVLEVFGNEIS
Method in brief: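 VDR-UAS-bla HEK293T cells (2000/well, 2% charcoal-stripped FBS) were treated with titrated compounds plus 1-alpha,25-dihydroxyvitamin D3 (50 nM or 3 nM final) for 16 h at 37 C. CCF4 beta-lactamase fluorescence was read; Hill fits gave IC50.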

[9] = qHTS assay for small molecule agonists of retinoid X receptor alpha signaling (AID 588544); conditions: HEK293T RXRa-UAS-bla, beta-lactamase reporter, 18 h; 530 nm emission
[10] = qHTS assay for small molecule antagonists of retinoid X receptor alpha signaling (AID 588546; active = well fitted inhibition curve with a large enough effect in the signal ratio, with a control signal flat, not every such curve was filed as active; the % refers to the signal ratio;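 also: cells stimulated with 9-cis-retinoic acid as agonist; % is scaled to controls: 0 for no effect and ±100 for the full control effect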); conditions: HEK293T RXRa-UAS-bla, beta-lactamase ratio, antagonist mode; measured here: W530 green channel, cytotoxicity proxy
Method in brief: (§1)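 Beta-lactamase reporter inhibition, read as CCF4 fluorescence ratio (ex 405, em 460/530 nm) after 2 h at RT. HEK293T UAS-bla cells, 2500/well, were stimulated with 9-cis-RA at 500 or 100 nM final alongside test compound for 18 h at 37 C.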

[11] = target: Retinoic acid receptor RXR-alpha (Homo sapiens) (UniProt P19793); test: as above; conditions: HEK293T RXRa-UAS-bla, beta-lactamase ratio, antagonist mode
Retinoic acid receptor RXR-alpha (Homo sapiens), sequence (P19793 whole entry, looked up): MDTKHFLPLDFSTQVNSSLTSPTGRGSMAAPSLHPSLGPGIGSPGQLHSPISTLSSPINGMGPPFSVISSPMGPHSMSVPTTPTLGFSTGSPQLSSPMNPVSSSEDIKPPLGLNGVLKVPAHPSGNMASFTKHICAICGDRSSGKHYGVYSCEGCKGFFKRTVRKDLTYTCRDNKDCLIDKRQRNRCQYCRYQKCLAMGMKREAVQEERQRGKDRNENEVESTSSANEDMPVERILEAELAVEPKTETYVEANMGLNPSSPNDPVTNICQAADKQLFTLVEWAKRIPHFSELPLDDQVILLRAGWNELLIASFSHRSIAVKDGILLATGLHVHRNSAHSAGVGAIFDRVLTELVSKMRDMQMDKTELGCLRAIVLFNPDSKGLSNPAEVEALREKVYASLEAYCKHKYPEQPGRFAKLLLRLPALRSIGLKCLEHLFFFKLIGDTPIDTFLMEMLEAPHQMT
Method in brief: as §1

[12] = qHTS assay for environmental chemicals that activate the Aryl hydrocarbon Receptor (AhR) signaling pathway (AID 651777); conditions: 1A2-DRE human hepatoma cells, luciferase, 24 h; activation: stronger effect = higher value; also: % of control where 0% means no effect; nearly all actives have a fitted effect of over 15% in size
Method in brief: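 Luminescence (One-Glo, 30 min, room temperature) reports AhR-driven luciferase in stably transfected human hepatoma cells bearing DRE and CYP1A2 promoter. Cells (1,200/well) were treated with compound for 24 hr at 37 C in qHTS format.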

[13] = target: Peroxisome proliferator-activated receptor alpha (Homo sapiens) (UniProt Q07869); test: qHTS assay for small molecule agonists of the peroxisome proliferator-activated receptor alpha (PPARalpha) signaling pathway (AID 651778); conditions: PathHunter PPARalpha complementation, chemiluminescence, 6 h; stronger effect = higher value; also: % of control where 0% means no effect
Peroxisome proliferator-activated receptor alpha (Homo sapiens), sequence (Q07869 whole entry, looked up): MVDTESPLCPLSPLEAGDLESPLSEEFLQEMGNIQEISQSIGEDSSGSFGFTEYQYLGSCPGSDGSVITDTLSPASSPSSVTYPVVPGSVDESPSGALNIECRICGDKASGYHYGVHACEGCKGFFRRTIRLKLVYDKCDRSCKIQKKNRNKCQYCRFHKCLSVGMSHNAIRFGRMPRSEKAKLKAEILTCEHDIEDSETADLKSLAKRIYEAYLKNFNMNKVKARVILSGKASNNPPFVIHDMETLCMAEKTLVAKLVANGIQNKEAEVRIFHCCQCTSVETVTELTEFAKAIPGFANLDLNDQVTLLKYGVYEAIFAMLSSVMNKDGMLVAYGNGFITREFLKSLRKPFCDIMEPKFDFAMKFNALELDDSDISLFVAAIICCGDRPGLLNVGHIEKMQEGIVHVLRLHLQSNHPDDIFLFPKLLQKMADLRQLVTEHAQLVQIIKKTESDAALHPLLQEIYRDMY
Method in brief: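 Cells plated at 2,000/well and held overnight at 37 C, 5% CO2, then compound added by pin tool for 6 hr; after PathHunter detection reagent and 60 min at room temperature, chemiluminescence from enzyme complementation was read.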

[14] = qHTS assay for small molecule agonists of the antioxidant response element (ARE) signaling pathway measured by Nrf2-dependant transcriptional activity - cell viability counter screen (AID 720653; active = well fitted curve in the direction sought with a large enough effect in the repeat runs; an effect the other way counts as inactive or inconclusive; also: % is scaled to controls: 0 for no effect and ±100 for the full control effect); conditions: ARE-bla HepG2 viability, CellTiter-Glo ATP luminescence, 16 h; stronger effect = lower value
Method in brief: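 ARE-bla HepG2 cells (2,000/well) rested 5 hrs at 37C/5% CO2, then exposed to compounds in DMSO for 16 hrs. Viability was read in the same wells as intracellular ATP by luminescence, 30 min at room temperature after reagent addition.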

[15] = qHTS assay for cell viability of HEK293 cells (AID 743288); conditions: ATP luminescence (CellTiter-Glo), 18 h; max response: stronger effect = lower value; also: % is scaled to controls: 0 for no effect and ±100 for the full control effect; nearly all actives have a fitted effect of over 50% in size
Method in brief: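 ATP luminescence (CellTiter-Glo) reports metabolically competent cell number after parental HEK293 cells, 2,000/well, were treated with DMSO-dissolved compounds for 18 h at 37 C; reagent incubation 30 min, room temperature.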

[16] = qHTS assay for cell viability of the p53RE-bla HCT-116 cell line (AID 743292); also: % is scaled to controls: 0 for no effect and ±100 for the full control effect; nearly all actives have a fitted effect of over 55% in size
Method in brief: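 ATP-based luminescent viability (CellTiter-Glo, 30 min RT) after 16 h compound treatment at 37 C of p53RE-bla HCT-116 cells, seeded at 4,000 cells/well and rested 5 h before dosing.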

[17] = target: Nuclear receptor subfamily 1 group I member 2 (Rattus norvegicus) (UniProt Q9R1A7); test: qHTS assay for small molecule activators of the rat pregnane X receptor (rPXR) signaling pathway (AID 651751; call rule not given here; also: 0% is about no effect); conditions: rPXR reporter cells, luciferase (One-Glo), 24 h
Nuclear receptor subfamily 1 group I member 2 (Rattus norvegicus), sequence (Q9R1A7 whole entry, looked up): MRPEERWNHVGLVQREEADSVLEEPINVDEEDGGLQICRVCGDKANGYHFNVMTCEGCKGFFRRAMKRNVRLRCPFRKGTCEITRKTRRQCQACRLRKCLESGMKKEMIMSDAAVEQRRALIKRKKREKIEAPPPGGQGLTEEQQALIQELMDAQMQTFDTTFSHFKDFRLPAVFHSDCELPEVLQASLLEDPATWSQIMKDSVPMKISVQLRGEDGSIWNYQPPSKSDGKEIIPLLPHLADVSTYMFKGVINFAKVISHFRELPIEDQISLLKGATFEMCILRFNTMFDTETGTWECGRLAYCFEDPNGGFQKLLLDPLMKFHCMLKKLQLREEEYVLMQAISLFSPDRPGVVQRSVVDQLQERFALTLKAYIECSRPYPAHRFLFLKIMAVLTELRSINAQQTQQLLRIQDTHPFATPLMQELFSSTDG

[18] = qHTS assay for small molecule activators of the p53 signaling pathway (AID 651743; active = well fitted activation curve with a large enough effect in the signal ratio, not every such curve was filed as active; the % refers to the signal ratio; also: % of control where 0% means no effect); conditions: HCT-116 p53RE-bla, beta-lactamase FRET ratio, 16 h; activation: stronger effect = higher value
Method in brief: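 Here HCT-116 cells with an integrated p53-responsive beta-lactamase gene were incubated with compounds (16 hours, 37 C) after a 5-hour plating period; beta-lactamase activity was detected as fluorescence intensity via B/G FRET substrate.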

[19] = target: Cytochrome P450 3A4 (Homo sapiens) (UniProt P08684); test: qHTS Assay for Activators of Cytochrome P450 3A4 (AID 885); also: nearly all actives have a fitted effect of over 65% in size
Method in brief: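 Luminescent readout of luciferin formed from 25 uM Luciferin-PPXE (KM level) by 20 nM CYP3A4 in 200 mM KPO4, with 60 min NADPH-driven reaction at room temperature after 10 min compound exposure. Ketoconazole (57 uM) defined 100% inhibition.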

[20] = measured here: cell count channel max response
[21] = measured here: lipid channel max response

CNC(=O)CSP(=S)(OC)OC
8.94%: max response [4, 21]
inactive: Potency [1] | Potency [2] | Potency [3] | activity change, negative = inhibition [4] 4.16% | Potency [5] | outcome [7] | outcome [8] | max response [11] -6.5% | activation [12] 0.301% and 4.06% | max response [13] -2.63% and -0.399% | max response [14] -1.41% and -0.459% | max response [15] -6.64% and -7.96% | Potency [16] | max response [17] -3.03% and -0.565%
1.7%: max response [10]
5.57%: max response [4, 20]
27.9%: max response [6]
1.61%: max response [9]

CCc1cccc(C)c1N(C(=O)CCl)C(C)COC (centres undefined)
1.84%: max response [4, 20]
4.99%: max response [4, 21]
inactive: Potency [1] | Potency [2] | Potency [3] | activity change, negative = inhibition [4] 1.46% | Potency [5] | outcome [8] | max response [11] -18.8% | activation [18] -2.17% | activation [12] -0.315% | max response [13] -0.424% | max response [14] -0.37% | max response [15] -14.8% | Potency [16] | max response [17] 14%
0.387%: max response [10]

CC1(C)C(O)CC(O)[C@]2(C)C1CC(=O)[C@]1(C)C2CC[C@@]2(C)C(c3ccoc3)OC(=O)C3OC321 (some centres undefined)
active: Potency [1] 6.31 µM
inactive: Potency [19] | Potency [2] | Potency [3] | activity change, negative = inhibition [4] -5.65% | Potency [5]
11.8%: max response [4, 21]
17%: max response [4, 20]

COc1cc2c3cc1Oc1c(OC)c(OC)cc4c1C(Cc1cccc(c1)Oc1ccc(c(O)c1)CC3N(C)CC2)N(C)CC4 (centres undefined)
22.7%: max response [4, 21]
inactive: Potency [1] | Potency [2] | Potency [3] | activity change, negative = inhibition [4] 6.04% | Potency [5]
15.8%: max response [4, 20]

CC(C)(C)C(=O)C(Oc1ccc(Cl)cc1)n1cncn1 (centres undefined)
-36.1% and 32.9%: max response [6]
16.7%: max response [4, 21]
16% and -16.7%: max response [9]
inactive: Potency [19] | Potency [2] | Potency [3] | activity change, negative = inhibition [4] 7.2% | Potency [5] | outcome [7] | outcome [8] | max response [11] 0.375% and -49.7% | activation [18] -0.546% and 1.4% | activation [12] 6% | max response [13] 1.14% and -0.0791% | max response [14] 5.28% and -3.18% | max response [15] -10.8% and -21.2% | Potency [16]
2.99% and 5.39%: max response [10]
5.9%: max response [4, 20]

CCCCSP(=O)(SCCCC)SCCCC
52%: max response [4, 21]
-5.76%: max response [6]
36.8%: max response [4, 20]
inactive: Potency [1] | Potency [2] | Potency [3] | activity change, negative = inhibition [4] 12.5% | Potency [5] | outcome [7] | outcome [8] | activation [18] -2.51% | activation [12] -2.91% | max response [13] 3.39% | max response [14] 12.3%
